Holding throughout (set-up): scale not given: direction of the effect not stated beside the values
Assay [1] concerns the target Protein translocase subunit SecA (Escherichia coli (strain K12)) (UniProt P10408). Put plainly: Assay to Identify E. coli SecA ATPase Inhibitors. It counts as functional. Particulars: 30 µM.
For assay [2], the target named is T1, Ubiquitin-activating enzyme e1, putative (Leishmania donovani (strain BPK282A1)) (UniProt E9BSI1).
T1 sequence (whole entry): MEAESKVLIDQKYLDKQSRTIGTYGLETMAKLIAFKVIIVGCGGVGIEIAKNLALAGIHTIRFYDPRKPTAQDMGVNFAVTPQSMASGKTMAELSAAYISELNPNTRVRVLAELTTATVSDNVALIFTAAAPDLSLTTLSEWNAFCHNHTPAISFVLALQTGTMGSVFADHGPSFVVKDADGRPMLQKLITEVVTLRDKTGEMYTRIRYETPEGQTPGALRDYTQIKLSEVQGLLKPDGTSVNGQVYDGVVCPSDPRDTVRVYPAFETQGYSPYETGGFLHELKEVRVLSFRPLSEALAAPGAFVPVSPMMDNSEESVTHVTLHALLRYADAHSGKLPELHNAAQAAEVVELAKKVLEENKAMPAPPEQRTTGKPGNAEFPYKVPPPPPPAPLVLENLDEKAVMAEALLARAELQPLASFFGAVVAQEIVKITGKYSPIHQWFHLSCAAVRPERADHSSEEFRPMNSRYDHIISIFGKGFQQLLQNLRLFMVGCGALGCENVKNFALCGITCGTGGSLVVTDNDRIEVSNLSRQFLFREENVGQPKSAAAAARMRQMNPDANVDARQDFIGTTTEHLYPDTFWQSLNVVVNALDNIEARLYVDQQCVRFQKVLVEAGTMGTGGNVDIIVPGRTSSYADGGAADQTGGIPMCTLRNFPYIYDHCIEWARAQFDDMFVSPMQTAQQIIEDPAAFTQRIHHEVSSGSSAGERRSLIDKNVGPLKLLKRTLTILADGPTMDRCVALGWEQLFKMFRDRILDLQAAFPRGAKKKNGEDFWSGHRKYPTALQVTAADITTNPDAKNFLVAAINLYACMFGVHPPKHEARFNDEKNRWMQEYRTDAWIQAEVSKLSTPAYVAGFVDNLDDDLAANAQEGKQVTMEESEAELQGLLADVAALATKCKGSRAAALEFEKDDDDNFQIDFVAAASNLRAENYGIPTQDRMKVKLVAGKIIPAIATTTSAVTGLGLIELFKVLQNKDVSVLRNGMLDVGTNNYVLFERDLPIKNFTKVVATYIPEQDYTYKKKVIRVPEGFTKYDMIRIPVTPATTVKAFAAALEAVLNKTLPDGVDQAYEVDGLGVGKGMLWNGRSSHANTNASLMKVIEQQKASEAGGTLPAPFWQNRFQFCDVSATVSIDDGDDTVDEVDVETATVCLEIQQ
Description: Leishmania donovani Ubiquitin Activating Enzyme (LdE1). To be noted: 30 µM. The assay is classed as functional.

Assay [3] addresses Sialic acid-binding Ig-like lectin 9 (Homo sapiens) (UniProt Q9Y336). Put plainly: Hs-Siglec9 ALPHAscreen SOP 20170721. Particulars: 10 µM. A general note: In Alpha technology, singlet oxygen from a donor bead excites a nearby acceptor bead.
Assay [4] has as its system Trypanosoma cruzi. Put plainly: Trypanosoma cruzi phosphomannomutase and mannose-1-phosphate guanylyltransferase assay. Particulars: 10 µM. The assay is classed as functional.
Assay [5] has as its target T2, Arginase-2, mitochondrial (Homo sapiens) (UniProt P78540).
T2 sequence (whole entry): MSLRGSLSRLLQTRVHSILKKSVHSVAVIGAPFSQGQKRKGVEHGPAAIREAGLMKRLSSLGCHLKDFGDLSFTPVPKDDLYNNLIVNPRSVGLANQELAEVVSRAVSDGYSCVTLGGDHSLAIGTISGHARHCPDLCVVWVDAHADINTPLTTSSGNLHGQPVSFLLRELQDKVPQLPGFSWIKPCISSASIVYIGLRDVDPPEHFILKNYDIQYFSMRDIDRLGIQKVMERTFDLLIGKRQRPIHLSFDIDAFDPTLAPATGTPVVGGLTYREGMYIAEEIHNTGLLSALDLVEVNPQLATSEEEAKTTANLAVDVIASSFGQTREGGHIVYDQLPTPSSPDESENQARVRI
Put plainly: in vitro enzyme assay to detect the production of urea directly proportional to the activity of Arginase II. Further: in the data most compounds retested in dose-response had high values. To be noted: 33.3 µM. The assay is classed as functional.

Assay [6] has as its target T3, Proteasome subunit beta (Trypanosoma cruzi) (UniProt O96673).
T3 sequence (whole entry): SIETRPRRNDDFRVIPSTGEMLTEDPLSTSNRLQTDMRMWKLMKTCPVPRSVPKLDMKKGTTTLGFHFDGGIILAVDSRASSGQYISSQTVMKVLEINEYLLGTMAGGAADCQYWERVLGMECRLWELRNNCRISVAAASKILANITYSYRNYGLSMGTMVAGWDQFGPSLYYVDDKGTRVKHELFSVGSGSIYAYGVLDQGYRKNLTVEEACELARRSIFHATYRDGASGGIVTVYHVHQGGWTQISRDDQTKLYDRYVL
Description: Trypanosoma cruzi proteasome chymotrypsin-like activity (TcProtChymo) assay. Further: in the data most compounds retested in dose-response had high values. To be noted: 9.37 µM. The assay is classed as functional.

The species named for assay [7] is Homo sapiens. Put plainly: To identify inhibition of the IFN signalling (Jak-Stat) pathway via expression of an eGFP reporter gene under the control of an IFN-stimulated response element (ISRE) containing MxA promoter. It counts as functional. Particulars: 30 µM. (Reporter assays use an easily measured gene product as a stand-in for the process of interest.)
In assay [8] the target is T4, Tyrosyl-tRNA synthetase, putative (Trypanosoma cruzi (strain CL Brener)) (UniProt Q4DSP6).
T4 sequence (whole entry): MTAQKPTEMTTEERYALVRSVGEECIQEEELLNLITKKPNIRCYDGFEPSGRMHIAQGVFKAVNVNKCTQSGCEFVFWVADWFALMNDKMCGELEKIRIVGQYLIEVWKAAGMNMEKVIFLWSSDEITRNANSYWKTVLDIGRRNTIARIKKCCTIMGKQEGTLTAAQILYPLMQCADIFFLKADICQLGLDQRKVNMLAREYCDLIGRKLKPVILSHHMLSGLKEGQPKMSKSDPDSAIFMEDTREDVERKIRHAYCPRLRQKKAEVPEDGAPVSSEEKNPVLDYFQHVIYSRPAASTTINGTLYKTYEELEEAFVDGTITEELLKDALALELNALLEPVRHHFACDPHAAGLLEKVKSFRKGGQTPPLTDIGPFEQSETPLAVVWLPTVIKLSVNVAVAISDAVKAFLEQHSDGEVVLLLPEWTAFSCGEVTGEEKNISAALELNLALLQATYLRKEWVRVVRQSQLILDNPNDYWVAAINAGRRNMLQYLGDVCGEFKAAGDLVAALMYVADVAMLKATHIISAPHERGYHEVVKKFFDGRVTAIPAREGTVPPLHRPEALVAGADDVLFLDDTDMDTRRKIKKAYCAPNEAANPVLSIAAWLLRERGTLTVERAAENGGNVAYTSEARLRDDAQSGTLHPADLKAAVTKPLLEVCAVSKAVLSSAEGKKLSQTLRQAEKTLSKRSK
Put plainly: Trypanosoma cruzi tyrosyl tRNA synthetase (TcYRS) _High Tyrosine SOP. Further: in the data most compounds retested in dose-response had high values. The assay is classed as functional. To be noted: 30 µM.

Assay [9] addresses T4, Tyrosyl-tRNA synthetase, putative (Trypanosoma cruzi (strain CL Brener)). Description: Trypanosoma cruzi tyrosyl tRNA synthetase (TcYRS) SOP. The assay is classed as functional. To be noted: 30 µM.
Assay [10] deals with Chromo domain-containing protein 1 (Saccharomyces cerevisiae (strain ATCC 204508 / S288c) (Baker's yeast)) (UniProt P32657). Description: ScCHD-1 Enzyme Inhibition Assay. Further: in the data most compounds retested in dose-response had high values. The assay is classed as functional. To be noted: 30 µM.

For part of these data: Entries with a potency or affinity are not part of this list.

Sialic acid-binding Ig-like lectin 9 (Homo sapiens), sequence (Q9Y336 whole entry): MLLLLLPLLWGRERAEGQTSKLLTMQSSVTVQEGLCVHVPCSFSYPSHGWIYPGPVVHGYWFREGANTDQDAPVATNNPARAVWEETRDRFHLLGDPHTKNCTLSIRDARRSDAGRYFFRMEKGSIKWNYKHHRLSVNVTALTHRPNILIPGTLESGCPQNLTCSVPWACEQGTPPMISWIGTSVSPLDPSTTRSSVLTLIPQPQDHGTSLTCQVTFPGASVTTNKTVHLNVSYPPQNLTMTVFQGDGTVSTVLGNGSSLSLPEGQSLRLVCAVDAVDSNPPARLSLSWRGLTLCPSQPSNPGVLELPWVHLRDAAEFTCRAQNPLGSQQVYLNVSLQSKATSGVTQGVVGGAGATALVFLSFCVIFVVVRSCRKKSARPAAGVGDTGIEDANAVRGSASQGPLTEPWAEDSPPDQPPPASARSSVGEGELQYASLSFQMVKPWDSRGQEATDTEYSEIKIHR
Chromo domain-containing protein 1 (Saccharomyces cerevisiae (strain ATCC 204508 / S288c) (Baker's yeast)), sequence (P32657 whole entry, the tested form may be a part): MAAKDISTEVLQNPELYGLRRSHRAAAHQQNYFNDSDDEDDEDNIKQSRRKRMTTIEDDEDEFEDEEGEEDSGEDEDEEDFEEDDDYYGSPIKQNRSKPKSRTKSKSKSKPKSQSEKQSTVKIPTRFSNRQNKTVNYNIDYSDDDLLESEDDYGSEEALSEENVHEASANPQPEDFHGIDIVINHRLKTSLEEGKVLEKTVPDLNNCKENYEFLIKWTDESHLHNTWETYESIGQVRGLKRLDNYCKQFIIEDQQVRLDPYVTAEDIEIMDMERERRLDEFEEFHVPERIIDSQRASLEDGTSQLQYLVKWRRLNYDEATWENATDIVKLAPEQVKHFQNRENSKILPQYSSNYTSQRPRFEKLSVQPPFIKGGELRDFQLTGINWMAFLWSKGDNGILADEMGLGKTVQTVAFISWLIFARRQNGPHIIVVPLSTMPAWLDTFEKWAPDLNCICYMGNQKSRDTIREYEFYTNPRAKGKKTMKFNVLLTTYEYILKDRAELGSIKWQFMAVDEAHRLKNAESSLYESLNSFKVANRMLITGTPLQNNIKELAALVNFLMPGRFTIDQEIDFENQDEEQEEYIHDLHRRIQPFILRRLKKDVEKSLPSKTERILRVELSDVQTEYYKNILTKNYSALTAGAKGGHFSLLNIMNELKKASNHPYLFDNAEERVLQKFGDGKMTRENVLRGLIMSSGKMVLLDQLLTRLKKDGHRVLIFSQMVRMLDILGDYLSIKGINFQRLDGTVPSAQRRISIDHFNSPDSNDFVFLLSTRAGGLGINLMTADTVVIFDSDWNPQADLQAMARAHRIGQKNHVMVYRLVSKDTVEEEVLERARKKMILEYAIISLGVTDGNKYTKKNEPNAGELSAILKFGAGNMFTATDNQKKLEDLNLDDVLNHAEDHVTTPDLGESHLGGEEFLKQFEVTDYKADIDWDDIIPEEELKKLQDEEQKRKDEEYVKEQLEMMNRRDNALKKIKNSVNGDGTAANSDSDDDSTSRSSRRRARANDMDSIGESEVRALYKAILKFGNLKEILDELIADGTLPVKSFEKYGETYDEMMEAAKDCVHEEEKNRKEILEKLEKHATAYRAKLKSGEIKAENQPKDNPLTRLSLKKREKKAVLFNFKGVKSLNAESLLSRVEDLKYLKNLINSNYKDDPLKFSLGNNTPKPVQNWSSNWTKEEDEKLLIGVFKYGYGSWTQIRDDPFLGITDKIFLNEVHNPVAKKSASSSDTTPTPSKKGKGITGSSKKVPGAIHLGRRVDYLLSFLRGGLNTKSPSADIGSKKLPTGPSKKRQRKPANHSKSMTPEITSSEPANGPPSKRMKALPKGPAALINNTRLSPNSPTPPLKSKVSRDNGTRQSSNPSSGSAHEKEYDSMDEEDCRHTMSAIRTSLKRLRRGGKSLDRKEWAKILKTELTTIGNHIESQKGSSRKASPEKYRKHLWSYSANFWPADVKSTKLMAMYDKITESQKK
Protein translocase subunit SecA (Escherichia coli (strain K12)), sequence (P10408 whole entry): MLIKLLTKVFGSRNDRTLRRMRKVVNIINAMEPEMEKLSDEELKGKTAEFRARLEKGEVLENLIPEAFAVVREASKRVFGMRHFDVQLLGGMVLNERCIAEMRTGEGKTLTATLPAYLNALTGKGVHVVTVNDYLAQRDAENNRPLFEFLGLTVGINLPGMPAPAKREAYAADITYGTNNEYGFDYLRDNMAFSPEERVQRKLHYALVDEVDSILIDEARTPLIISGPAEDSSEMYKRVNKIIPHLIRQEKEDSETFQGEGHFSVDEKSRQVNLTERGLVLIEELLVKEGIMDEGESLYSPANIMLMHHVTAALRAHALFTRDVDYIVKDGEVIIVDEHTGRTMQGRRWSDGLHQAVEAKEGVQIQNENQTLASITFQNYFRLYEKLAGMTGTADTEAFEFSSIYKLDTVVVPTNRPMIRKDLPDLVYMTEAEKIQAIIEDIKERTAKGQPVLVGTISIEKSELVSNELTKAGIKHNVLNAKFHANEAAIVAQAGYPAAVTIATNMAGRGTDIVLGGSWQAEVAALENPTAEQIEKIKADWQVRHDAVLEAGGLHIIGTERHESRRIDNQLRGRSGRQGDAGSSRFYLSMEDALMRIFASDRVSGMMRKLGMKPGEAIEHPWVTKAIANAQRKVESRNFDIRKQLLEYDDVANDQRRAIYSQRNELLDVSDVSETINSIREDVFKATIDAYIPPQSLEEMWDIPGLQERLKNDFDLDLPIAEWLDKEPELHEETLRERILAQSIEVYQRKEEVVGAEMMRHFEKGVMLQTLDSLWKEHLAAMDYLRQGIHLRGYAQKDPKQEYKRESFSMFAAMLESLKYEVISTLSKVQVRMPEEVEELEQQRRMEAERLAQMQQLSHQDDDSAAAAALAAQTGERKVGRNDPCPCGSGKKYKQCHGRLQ

`CCc1n[nH]c(C2CN(C(=O)c3nc(C)ncc3Cl)CCO2)n1` (stereo not given): the Percent Effect in assay [1] was -2.86%; in assay [2], 7.79%; in [3], 9.79%; in assay [4], -2.24%; in assay [5] it was 1.43%; in assay [6], -0.351%. The Percent Effect in [7] was found to be 2.84%; in assay [8], 2.94%; in [9] it was 7.06%; in assay [10], 2.12%.

Take `CS(=O)(=O)NCc1cc2n(n1)CCCN(Cc1nc3ccccc3[nH]1)C2`: the Percent Effect in [1] was -9.74%; in assay [2], 2.7%; in assay [3], 1.38%; in assay [4], -1.46%; in assay [5], 3.85%; in assay [6], 6.16%. Also, the Percent Effect in assay [7] is -1.07%; in assay [8] it was 6.92%; in assay [9] it was 9.76%; in [10] it was 3.52%.

As to `CC(=O)N1CCC2(CCN(C(=O)c3ccc(C)c(C(F)(F)F)c3)CC2)C1`, the Percent Effect is -3.18% in assay [1]; 14.3% in [2]; 1.63% in assay [3]; -7.69% in [4]; 7.29% in [5]; 19.5% in assay [6]. Also, the Percent Effect in assay [7] was 17.8%; in [8], 7.89%; in [9], 0%; in [10], -3.98%.

Consider `CNC(=O)CCCNCc1c(C)nn(C)c1N(C)C`, for which the Percent Effect is -0.3% in assay [1]; 0% in assay [2]; 14.5% in assay [3]; 1.22% in [4]; 2.87% in assay [5]; 2.3% in assay [6]. The Percent Effect is -12.6% in assay [7], 2.39% in assay [8], 1.21% in [9] and -2.02% in assay [10].

Regarding `COc1cccc(C(=O)NCCCN2CCc3ccccc3C2)c1OC`, the Percent Effect in assay [1] was -0.301%; in assay [2] it was -5.33%; in [3], 7.23%; in [4], -2.81%; in [5], 1.77%; in [6] it was -5.34%. Further, the Percent Effect in assay [7] was 10.1%; in [8], 2.63%; in [9] it was 0%; in assay [10] it was -4.32%.

Turning to `CN1CCOC(CNC(=O)Cc2ccccc2F)C1` (stereo not given), the Percent Effect in assay [1] is -1.65%; in [2] it was 15.4%; in [3], -3.95%; in [4] it was 3.47%; in [5], 4.1%; in assay [6], 8.11%. The Percent Effect was -18.4% in assay [7], 7.18% in assay [8], 25.3% in assay [9] and -5.49% in [10].

Take `CC(C)CCC(=O)NC(C)c1nnc2n1CCCCC2` (stereo not given): the Percent Effect in assay [1] was -1.02%; in assay [2] it was 10.4%; in assay [3], 4.23%; in assay [4], 2.42%; in assay [5], -0.205%; in assay [6], 6.84%. In addition, the Percent Effect is -5.87% in [7], 2.94% in assay [8], 7.06% in [9] and -9.02% in [10].

For `Cn1c(C2CC2)nc2c1CCN(CCS(=O)(=O)c1ccccc1)C2`, the Percent Effect in [1] was -3.66%; in assay [2], -5.33%; in assay [3] it was 1.61%; in [4] it was 5.22%; in [5] it was 0%; in assay [6], -2.46%. Also, the Percent Effect was 3.62% in assay [7], 0.526% in [8], 0% in assay [9] and -4.67% in [10].

`O=C1C(NCc2nnc3n2CCCC3)CCN1CC(F)(F)F` (stereo not given): the Percent Effect in assay [1] was -2.08%; in [2] it was 2.56%; in assay [3], -21.5%; in assay [4], 8.73%; in assay [5], -2.05%; in [6] it was 1.79%. Further, the Percent Effect in [7] is 4.98%; in assay [8] it was 1.44%; in [9] it was 8.43%; in assay [10] it was -0.359%.

For `CN1[C@H](Cn2cccn2)C[C@@H]2CN(C(=O)Cc3cccs3)CC[C@@H]21`, the Percent Effect in assay [1] was -4.49%; in assay [2] it was 11.7%; in assay [3], -0.662%; in assay [4] it was -3.56%; in assay [5], -1.83%; in assay [6] it was 9.53%. Further, the Percent Effect in [7] was 18.5%; in assay [8] it was 6.76%; in assay [9] it was 0%; in assay [10], -10.4%.

As for `CC(NC(=O)N1CCC(OCc2ccccc2)CC1)c1nncn1C` (stereo not given), the Percent Effect is -3.83% in assay [1]; 5.33% in assay [2]; -0.332% in assay [3]; 7.63% in [4]; 1.33% in [5]; 14.8% in [6]. The Percent Effect is 15.6% in [7], 2.63% in assay [8], 12.8% in [9] and -8.27% in assay [10].

As to `Cc1ccc(C(=O)N2C[C@@H](OCC3CCOCC3)[C@H]3OCCC[C@H]32)o1`, the Percent Effect in [1] was -3.48%; in assay [2], 14.3%; in assay [3], 0.662%; in [4], 4.58%; in assay [5], 10.9%; in [6] it was 9.44%. For the same compound, the Percent Effect in assay [7] came to 6.42%; in [8], 4.74%; in [9] it was 15.4%; in assay [10] it was 18.8%.

(Values after ChEMBL document CHEMBL3988442, “University of Dundee, Small-Polar-MMV Screening Library” (2021).)
